Source: PubChem BioAssay (National Center for Advancing Translational Sciences (NCATS))
Shown are actives, neighbours in structure and some others; about 10% of the full set was active somewhere.
G9a inh: qHTS Assay for Inhibitors of Histone Lysine Methyltransferase G9a; Histone-lysine N-methyltransferase EHMT2 (Homo sapiens), Q96KQ7; G9a H3K9 monomethylation, AlphaScreen, 2 h; Potency, µM (series often up to 102 µM), for the others: at the top dose activity, negative = inhibition, hits mostly inhibitors; hit rate 8.8% among 350,000; AID 504332, 2011; further: on the % scale 0 is the no-effect control and ±100 the full control effect; nearly all actives have a fitted effect of over 75% in size
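Quantitative HTS format: methyltransferase activity on a biotin-tagged H3K9 peptide is measured by AlphaScreen, using a rabbit anti-monomethyl-H3K9 antibody with streptavidin donor and anti-IgG acceptor beads. Final levels are 20 nM enzyme, 500 nM peptide, 20 uM SAM; 2 h RT.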
HP1b chromo inh: HTS for Inhibitors of HP1-beta Chromodomain Interactions with Methylated Histone Tails; hit rate 0.56% among 390,000; Chromobox protein homolog 1 (Homo sapiens), P83916; AlphaScreen HP1-beta / biotin-H3K9me3 peptide binding; Potency, µM (top dose mostly 114 µM), for the others: at the highest dose activity change, negative = inhibition, usual class: inhibitors; AID 540317, 2011; further: nearly all actives have a fitted effect of over 70% in size
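Compound inhibition of the preformed complex between 50 nM HP1-beta and 50 nM biotinylated H3K9me3 peptide was read by AlphaScreen. Buffer was PBS pH 7.4 with 0.01% Tween-20. Incubations ran 30 min at room temperature, with 10 ug/mL donor/acceptor beads.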
GLS inhibitor: qHTS for Inhibitors of Glutaminase (GLS) | Potency, µM (top dose mostly 45.5 µM), for the others: top-dose activity change, negative = inhibition, most hits filed as inhibitors | Glutaminase kidney isoform, mitochondrial (Homo sapiens), O94925 | AID 624170, 2012 | hit rate 0.21% among 410,000 | GLS enzymatic activity, qHTS titration; further: on the % scale 0 is the no-effect control and ±100 the full control effect
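hKGA in 45 mM KH2PO4 (pH 8.2), 0.02% Tween-20 with compound, then 1mM L-Glutamine (stock as added) plus glutamate oxidase/HRP/Amplex red coupling mix. Fluorescence read initially and after 30 min at RT; signal change reflects glutamate formation.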
JMJD2A Tudor inh: qHTS Assay for Inhibitors of JMJD2A-Tudor Domain; AlphaScreen JMJD2A-Tudor / H3K4me3 peptide binding; Potency, µM (highest dose often 114 µM), inactives show at the highest dose activity change, negative = inhibition, hits mostly inhibitors; hit rate 4.4% among 390,000; AID 504339, 2011; further: on the % scale 0 is the no-effect control and ±100 the full control effect; nearly all actives have a fitted effect of over 50% in size
BAZ2B block: qHTS Assay for Inhibitors of BAZ2B; AID 504333, 2011; hit rate 4.4% among 360,000; AlphaScreen BAZ2B-H3K14Ac peptide displacement; Potency, µM (series often up to 114 µM), for the others: top-dose activity change, negative = inhibition, hits mostly inhibitors; Bromodomain adjacent to zinc finger domain protein 2B (Homo sapiens), Q9UIF8; further: on the % scale 0 is the no-effect control and ±100 the full control effect; nearly all actives have a fitted effect of over 60% in size
Target sequence (Q9UIF8 whole entry, looked up, the tested form may be a part): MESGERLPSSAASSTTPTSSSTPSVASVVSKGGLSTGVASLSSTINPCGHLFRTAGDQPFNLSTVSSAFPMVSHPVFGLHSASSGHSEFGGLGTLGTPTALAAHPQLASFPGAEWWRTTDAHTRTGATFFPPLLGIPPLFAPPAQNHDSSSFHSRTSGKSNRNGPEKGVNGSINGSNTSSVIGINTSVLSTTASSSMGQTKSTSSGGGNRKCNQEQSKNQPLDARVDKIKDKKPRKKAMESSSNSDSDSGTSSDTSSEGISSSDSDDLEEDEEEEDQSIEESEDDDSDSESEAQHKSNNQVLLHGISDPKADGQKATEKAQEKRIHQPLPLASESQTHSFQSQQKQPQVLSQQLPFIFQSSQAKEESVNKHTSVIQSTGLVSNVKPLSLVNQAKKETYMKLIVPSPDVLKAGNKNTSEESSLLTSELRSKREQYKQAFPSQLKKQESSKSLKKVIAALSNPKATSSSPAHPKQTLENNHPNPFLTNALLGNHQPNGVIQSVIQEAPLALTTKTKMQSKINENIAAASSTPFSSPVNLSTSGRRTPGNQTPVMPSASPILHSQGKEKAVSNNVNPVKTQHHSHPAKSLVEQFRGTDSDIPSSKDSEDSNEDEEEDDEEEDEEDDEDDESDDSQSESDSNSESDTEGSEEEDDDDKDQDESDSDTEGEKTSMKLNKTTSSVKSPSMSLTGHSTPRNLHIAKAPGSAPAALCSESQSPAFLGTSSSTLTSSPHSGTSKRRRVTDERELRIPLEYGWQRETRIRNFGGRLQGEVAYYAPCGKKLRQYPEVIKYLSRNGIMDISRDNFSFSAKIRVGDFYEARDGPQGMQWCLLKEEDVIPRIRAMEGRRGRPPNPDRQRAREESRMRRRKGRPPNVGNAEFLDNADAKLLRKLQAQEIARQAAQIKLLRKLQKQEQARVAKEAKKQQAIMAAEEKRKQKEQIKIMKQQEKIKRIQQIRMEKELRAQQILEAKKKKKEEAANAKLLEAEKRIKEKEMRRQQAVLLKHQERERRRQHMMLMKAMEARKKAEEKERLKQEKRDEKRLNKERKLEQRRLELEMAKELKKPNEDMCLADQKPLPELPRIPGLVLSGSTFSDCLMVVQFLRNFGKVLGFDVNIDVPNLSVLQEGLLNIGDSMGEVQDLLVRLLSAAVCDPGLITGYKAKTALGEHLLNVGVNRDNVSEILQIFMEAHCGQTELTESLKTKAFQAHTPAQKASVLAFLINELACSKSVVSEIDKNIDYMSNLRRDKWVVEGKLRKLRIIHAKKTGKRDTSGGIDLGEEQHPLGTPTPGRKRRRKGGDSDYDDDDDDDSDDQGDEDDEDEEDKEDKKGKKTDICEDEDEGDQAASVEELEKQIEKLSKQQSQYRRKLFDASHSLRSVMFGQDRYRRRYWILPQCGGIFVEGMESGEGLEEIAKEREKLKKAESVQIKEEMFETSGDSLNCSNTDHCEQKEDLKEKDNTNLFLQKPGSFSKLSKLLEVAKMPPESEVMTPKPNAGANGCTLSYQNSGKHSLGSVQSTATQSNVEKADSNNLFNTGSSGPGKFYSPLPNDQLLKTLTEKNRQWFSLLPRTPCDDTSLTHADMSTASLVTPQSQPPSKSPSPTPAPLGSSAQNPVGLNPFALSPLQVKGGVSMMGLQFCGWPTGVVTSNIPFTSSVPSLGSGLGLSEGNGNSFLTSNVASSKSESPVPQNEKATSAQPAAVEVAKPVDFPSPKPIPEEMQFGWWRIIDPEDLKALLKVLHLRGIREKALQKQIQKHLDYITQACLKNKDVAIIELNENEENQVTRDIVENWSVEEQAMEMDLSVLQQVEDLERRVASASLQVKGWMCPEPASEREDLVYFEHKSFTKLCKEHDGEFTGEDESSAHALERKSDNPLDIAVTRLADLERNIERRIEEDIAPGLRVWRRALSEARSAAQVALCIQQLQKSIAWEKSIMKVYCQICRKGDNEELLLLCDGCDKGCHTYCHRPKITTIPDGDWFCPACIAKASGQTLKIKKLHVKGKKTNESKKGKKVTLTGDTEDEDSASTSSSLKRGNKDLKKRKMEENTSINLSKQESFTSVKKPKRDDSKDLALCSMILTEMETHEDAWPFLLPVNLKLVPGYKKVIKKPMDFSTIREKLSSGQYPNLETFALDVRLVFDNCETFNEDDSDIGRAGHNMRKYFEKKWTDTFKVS
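Complex of BAZ2B and biotin-H3K14Ac (50 nM apiece) forms over 30 min at RT, then faces library compounds up to 110 uM for another 30 min; AlphaScreen beads added, 20 min dark incubation, luminescence read.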
L3MBTL1 inh: qHTS Assay for the Inhibitors of L3MBTL1. AID 485360, 2010. hit rate 0.66% among 230,000. Lethal(3)malignant brain tumor-like protein 1 (Homo sapiens), Q9Y468. AlphaScreen L3MBTL1–H3K9me1 peptide binding. Potency, µM (highest dose often 57.1 µM), inactives show at the highest dose activity, negative = inhibition, usual class: inhibitors; further: on the % scale 0 is the no-effect control and ±100 the full control effect; nearly all actives have a fitted effect of over 60% in size
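L3MBTL1 50 nM + b-AHA-H3(1-15)K9me1 75 nM, 30 min RT; compound added, 30 min RT; streptavidin donor/Ni-chelate acceptor beads 10 ug/mL each final, 30 min RT dark; AlphaScreen read.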
The depositor's hits bear a star; ? = inconclusive; / = not tested or not shown; ! = a repeat was not active; [ ] = remark or other dose. The call rests on the fitted dose curve; in most records, active means well fitted curve in the direction sought with a large enough effect; inconclusive means small, poorly fitted or top-dose-only effect, or another doubt; inactive means no such curve, though single readings can be large; an effect the other way counts as inactive or inconclusive. Potency means the concentration at half of the fitted maximal effect.

SMILES | G9a inh | HP1b chromo inh | GLS inhibitor | JMJD2A Tudor inh | BAZ2B block | L3MBTL1 inh
C[C@H]1COC2=C1C(=O)C(=O)c1c2ccc2c1CCCC2(C)C | -169%[59 µM] | ? | -4% | 32µM* | 14µM* | ?
COc1ccc(N2C(=O)/C(=C/c3ccc(C)o3)C(=O)NC2=S)cc1 | 10µM* | -15% | ? | 32µM* | 45µM* | /
O=C(Cn1c(=O)oc2cc(S(=O)(=O)N3CCCC3)ccc21)Nc1cccc(C(F)(F)F)c1 | -34%[59 µM] | 12% | 0% | -11% | 29% | 51%
Cc1cc(C(=O)OCC(=O)NC(=O)c2cccn2C)c2ccccc2n1 | ? | 13% | -3% | 11% | 18% | -13%
Cc1nc2c(=O)n(C)c(=O)nc-2n(C)n1 | -18%[59 µM] | 17% | -7% | 6% | -5% | 0.11µM*
COc1cccc(CNCCc2cccc(F)c2)c1OC | -9%[0.501 µM] | ? | -1% | 28µM* | 79µM* | 0%[2.29 µM]
Cc1ccc(/C=C2/C(=O)NC(=O)N(CC3CCCO3)C2=O)s1 (stereo not drawn) | 13µM* | 38% | 18% | -9% | -24% | -9%
COc1cccc(CCNCc2ccc(SC)cc2)c1 | 3.2µM* | ? | -13% | 25µM* | 50µM* | 4%
Cc1cc(-c2nc3ncccc3o2)ccc1NC(=O)c1ccccc1Br | -1%[59 µM] | 48% | -11% | 4% | 6% | /
Cc1ccc(C=C2C(Cl)=C(Cl)C(Cl)=C2Cl)cc1 | 8.9µM* | 16µM* | -15% | 14µM* | 20µM* | 3.2µM*
COCCN1C(=O)NC(=O)/C(=C\c2ccc(Br)cc2)C1=O | 45µM* | 11% | -16% | ? | -5% | 16%
C[n+]1c2ccccc2nc2ccc(NCCO)cc21 | 1%[2.33 µM] | 40µM* | -17% | ? | 13µM* | /
COC(=O)[C@H]1[C@H]2C[C@@H]3c4[nH]c5cc(OC)ccc5c4CCN3C[C@H]2C[C@@H](OC(=O)/C=C/c2cc(OC)c(OC)c(OC)c2)[C@@H]1OC | 8.9µM* | -22% | 3% | 28µM* | ? | ?
Cc1ccc(CN(C)CCc2ccccn2)cc1 | 13µM* | ? | -2% | 3.2µM* | ? | /
CC(C)n1c(/C=C\[C@@H](O)C[C@@H](O)CC(=O)O)c(-c2ccc(F)cc2)c2ccccc21 | 12%[21.5 µM] | / | / | / | / | /
CN1CCN(/N=C/c2c(O)n(Cc3ccc(F)cc3)c(=O)[nH]c2=O)CC1 | 56µM* | 24% | -1% | -10% | -21% | -2%
O=C(Cn1c(=S)[nH]c2ccccc2c1=O)N1CCC2(CC1)OCCO2 | 6% | 39% | -2% | -26% | 4% | 4%
CNCC(O)c1cccc(OC(=O)c2ccccc2C)c1 (stereo not drawn) | 56µM* | 54% | -21% | 26%[11.4 µM] | -1% | -2%
C=CCN1C(=O)NC(=O)/C(=C/c2ccc(OC)c(CSc3ccccn3)c2)C1=O | 11µM* | 55% | 32% | 79µM* | 14%[57.1 µM] | -9%
Cc1nn(Cc2ccccc2)c(C)c1C(=O)OCC(=O)NCc1ccco1 | ? | 15% | 10% | 2% | -18% | /
O=C(CCN1CCOCC1)Nc1ccc(Br)cc1C(=O)c1ccccc1 | 35µM* | 33% | 8% | -26% | -31% | -5%
FC(F)OC(F)(F)C(F)Cl (stereo not drawn) | 9%[12.7 µM] | / | 7% | / | / | /
COC(=O)/C=C/C(=O)N[C@@H]1CC[C@@]2(O)[C@H]3Cc4ccc(O)c5c4[C@@]2(CCN3CC2CC2)[C@H]1O5 | 31%[59 µM] | / | / | / | / | /
Cc1cccc(-c2nc(CN3C(=O)CN=C(c4ccccc4)c4ccccc43)c(C)o2)c1 | ? | -21% | 18% | ? | 22µM* | /
O=C(Nc1ccc(Cl)c(C(F)(F)F)c1)NC1CC2CCCC(C1)N2Cc1ccccc1 (stereo not drawn) | -8%[59 µM] | 43% | -3% | -8% | -26% | /
SMILES | G9a inh | HP1b chromo inh | GLS inhibitor | JMJD2A Tudor inh | BAZ2B block | L3MBTL1 inh
Cc1ccc2c(c1)C1CN(C)CCC1N2C(=O)c1ccc(Br)o1 (stereo not drawn) | 79µM* | 5% | 5% | -9% | -6% | /
COC(=O)CCCc1[se]c2ccccc2c1I | 85%[59 µM] | / | / | / | / | /
C[N+]12CCC(CC1)C(=C(c1ccccc1)c1ccccc1)C2 | 3.5µM* | 12% | 8% | -13% | 4% | 11%
O=C(Nc1ccc(Cl)c(C(F)(F)F)c1)c1ccc2c(c1)CCN2S(=O)(=O)c1ccccc1 | 8%[59 µM] | 64% | 3% | 6% | 2% | /
Cc1c(CCN)ccc2c1[nH]c1ccccc12 | 25%[0.501 µM] | 24% | 4% | -7% | -19% | /
CC(=NCCCn1ccnc1)c1c(O)n(Cc2ccccc2)c(=O)[nH]c1=O | -8% | 36% | -6% | -19% | ? | /
COc1ccccc1NC(=O)c1oc2ccccc2c1NC(=O)COc1cccc(C)c1 | 1%[59 µM] | 43% | -4% | -14% | -3% | /
Cc1ccc(-n2c(O)c(/C=N/NC(=O)c3ccncc3)c(=O)[nH]c2=O)cc1 | ? | 37% | 5% | ? | 50µM* | -5%
CN1C[C@H](CO)C[C@@H]2c3cccc4[nH]cc(c34)C[C@H]21 | 3% | 20% | 6% | -13% | 0% | /
Cc1cccc(N2C(=O)/C(=C/c3ccc(CN(CCC#N)S(C)(=O)=O)o3)C(=O)NC2=S)c1 | ? | ? | ? | 50µM* | 50µM* | /
Cc1ccc(/C=C2/C(=O)NC(=O)N(Cc3ccc(F)cc3)C2=O)o1 | / | / | / | / | -16% | /
O=C(O)c1cccc2nc3ccccc3nc12 | 40µM* | 41% | 1% | -9% | -31% | 7%
CCOc1cc(CNCCc2cccc(F)c2)ccc1OC | 22µM* | 71µM* | -1% | 1.4µM* | 45µM* | /
Oc1ccccc1-c1ccccc1 | 21%[59 µM] | / | -7% | / | / | /
CCN(CC)CCN1C(=O)CN=C(c2ccccc2F)c2cc(Cl)ccc21 | 18%[59 µM] | / | -10% | / | / | /
CCOP(=O)(OCC)c1nc(-c2ccc(F)cc2)oc1NCc1ccccc1 | 29%[12.7 µM] | -7% | 1% | -12% | ? | -6%
